# Bioassay records from PubChem BioAssay.
# DT40 TDP1 CPT: DT40-hTDP1 cell growth loss with CPT; chicken DT40 Tdp1-/-;hTDP1 cells + 20 nM CPT, ATP luminescence, 48 h; Potency, µM (doses to about 46.2 µM), without a hit: top-dose activity change, negative = growth inhibition, actives largely listed as inhibitors; 12% of 420,000 active; AID 686979; further: potency means the concentration at half of the fitted maximal effect; nearly all actives have a fitted effect of over 55% in size
#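 Chicken DT40 Tdp1-/- cells stably complemented with human TDP1 were seeded at 400 cells/well in medium containing 20 nM camptothecin, exposed to pin-transferred compounds, and grown at 37 °C for at least 48 hr. Viability was read as ATP luminescence.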
# HT1080NT lethal: kills 2HG-producing HT-1080-NT fibrosarcoma cells; HT-1080-NT fibrosarcoma viability, CellTiter-Glo ATP luminescence, 48 h; Potency, µM (doses to about 46.1 µM), for the others: top-dose activity, negative = less viability, hits mostly cytotoxic; 1.6% of 360,000 active;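 further: NT is the 2HG producing partner of a matched IDH1 knockdown line; potency means the concentration at half of the fitted maximal effect; 0% = DMSO-treated cells and -100% = media-only wells without cells; nearly all actives have a fitted effect of over 55% in size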
#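 Luminescent CellTiter-Glo readout after 48 hours of compound exposure at 37 degrees C defined viability of HT-1080-NT cells. Activity was normalized to DMSO wells and cell-free media wells; concentration-response curves were fitted and assigned curve classes.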
# HT1080 IDH1KD tx: kills HT-1080 cells with IDH1 knockdown. AID 686971. 2% of 360,000 active. HT-1080 IDH1 knockdown viability, ATP luminescence, 48 h. Potency, µM (top dose mostly 46.1 µM), without a hit: at the top dose activity, negative = toxicity, most hits filed as cytotoxic;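 further: potency means the concentration at half of the fitted maximal effect; 0% = DMSO wells and -100% = cell-free medium wells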
#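 Cytotoxicity counter-line: IDH1KD HT-1080, 48 h, CellTiter-Glo. Curves classed by r2, magnitude and activity.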
# DT40 TDP1 no CPT: qHTS for Inhibitors of human tyrosyl-DNA phosphodiesterase 1 (TDP1): qHTS in cells in absence of CPT; DT40 Tdp1-/- hTDP1 cells, no CPT, ATP luminescence, 48 h; Potency, µM (series often up to 46.2 µM), without a hit: top-dose activity change, negative = growth inhibition, actives largely listed as inhibitors; 15% of 420,000 active; further: potency means the concentration at half of the fitted maximal effect; nearly all actives have a fitted effect of over 55% in size
#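 A cellular qHTS used chicken DT40 cells lacking endogenous Tdp1 but carrying stably transfected human TDP1. Compounds were applied without camptothecin, and cell growth kinetics were judged by ATP-dependent luminescence after ≥48 hr.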
# IL1B secr inh: inhibitors of inflammasome signaling (IL-1 beta secretion). activity change, % at 57.5 µM. THP-1 LPS/ATP IL-1B secretion, AlphaLISA, 16 h; stronger effect = lower value. 4.7% of 360,000 active; in the data active means activity change below about -50%; inconclusive means mostly about -30% to -49%
#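 Secreted IL-1B measured by AlphaLISA bead assay after 16 h compound exposure of THP-1 cells; compounds (final up to 57.5 uM) added 1 h before LPS (250 ng/mL) and ATP (1.25 mM) stimulation; lower signal means less secretion.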
# Numbers without * were called inactive; ? = inconclusive; . = not tested or not shown; [ ] = another dose, or the depositor's remark. Shown are actives, neighbours in structure and some others; about 19% of the full set was active somewhere. Unless noted, the call rests on the fitted dose curve; in most records, active means well fitted curve in the direction sought with a large enough effect; inconclusive means small, poorly fitted or top-dose-only effect, or another doubt; inactive means no such curve, though single readings can be large; an effect the other way counts as inactive or inconclusive. Unless noted, on the % scale 0 is the no-effect control and ±100 the full control effect.
SMILES,DT40 TDP1 CPT,HT1080NT lethal,HT1080 IDH1KD tx,DT40 TDP1 no CPT,IL1B secr inh
CCCCc1c(O)nc(SCC(=O)Nc2ccc(OC)cc2)n(-c2ccc(C)c(C)c2)c1=O,-4.7%,-0.3%,-5.0%,2.0%,-3.5
O=C(O)C(SC(C(=O)O)c1ccccc1)c1ccccc1 (configuration not stated),?,0.0%,11.7%,?,-22.2
CCCCNC(=S)Nc1ccc2nc(N3CCN(CC)CC3)cc(C)c2c1,23.1µM*,-26.4%,?,23.1µM*,?
CC(C)c1ccc2[nH]c(O)c(N=NC(=O)c3cccc(S(=O)(=O)N4CCCCC4)c3)c2c1,11.6µM*,6.4%,3.9%,9.2µM*,17.1
Nc1nncn1C(=O)CCCOc1ccc(Cl)cc1Cl,?,-4.0%,2.3%,-7.0%,34.8
CCN(CC)S(=O)(=O)c1cccc(C(=O)NC(C)C(c2cccs2)N2CCCC2)c1 (configuration not stated),?,9.6%,14.1%,?,-0.4
CC(C)n1cc(NC(=O)c2cc(-c3ccccc3)on2)cn1,5.17µM*,16.4µM*,8.2µM*,3.66µM*,17.6
COc1cc(C(=O)Oc2ccc3c(OC)c4ccoc4nc3c2OC)cc(OC)c1OC,-8.8%[9.04 µM],.,.,4.8%[9.04 µM],.
O=C(NNC(=S)NC(=O)c1cccc([N+](=O)[O-])c1)c1ccc(Br)cc1,16.4µM*,-9.1%,?,20.6µM*,73.5
CN(Cc1ccccc1)Cc1nc2c(c(=O)n(C)c(=O)n2C)n1CCCc1ccccc1,18.4µM*,14.0%,21.3%,15.8µM*,-24.1
CC(=O)C(=Cc1cccc(C#N)c1)C(=O)c1ccccc1,16.4µM*,?,?,16.4µM*,-117.7*
CCOC(=O)c1ccc(NC(=O)c2oc3ccc4c(c3c2C)C(=O)CC(C)(CC)O4)cc1 (configuration not stated),?,.,.,20.6µM*,.
Cn1c(=O)n(C)c2cc([N+](=O)[O-])c(N3CCN(C(=O)c4ccc(F)cc4)CC3)cc21,18.4µM*,2.5%,-16.0%,?,29.8
COc1ccc(S(=O)(=O)N2CCC(C(=O)N(C)Cc3ccc(C)o3)CC2)cc1OC,-19.4%,-3.4%,-0.2%,-27.8%,-24.3
CN1CCN(S(=O)(=O)c2ccc(NCc3ccc4c(c3)OCO4)nc2)CC1,-9.8%,-15.3%,-13.0%,11.1%,-3.0
O=C(OCc1c(-c2ccccc2)ncc2ccccc12)c1cccs1,?,-13.7%,-23.7%,?,13.4
Cc1cccc(-n2cnc3cc(C(=O)N4CCc5ccccc54)ccc32)c1,-12.7%,8.5%,5.3%,?,-77.0*
CCSc1nsc(NC(=O)Nc2cccc(OC)c2)n1,?,?,?,?,-97.3*
Cc1cccc(C(=O)Nc2ccc3c(c2)ncn3C)c1,1.6%,25.5%,15.5%,-7.6%,?
Cc1ccc(S(=O)(=O)CCC(=O)OCC(=O)NCCc2ccc(F)cc2)cc1,-25.9%,-0.1%,1.2%,0.6%,6.1
O=C(CN1C(=O)C2C3C=CC(C3)C2C1=O)Nc1ccc(S(=O)(=O)N2CCCCC2)cc1 (configuration not stated),15.3%,1.6%,11.5%,?,1.3
CCn1c(=O)c2cc(C(=O)N3CCN(C)CC3)sc2c2ccccc21,4.7%,-27.4%,-5.8%,?,-22.0
O=C(N=Nc1c(O)[nH]c2ccccc12)c1cccc(S(=O)(=O)N2CCCCC2)c1,-13.3%,2.9%,18.3%,0.9%,31.7
COc1ccc(OC)c(C(=O)COC(=O)COc2ccccc2)c1,14.6µM*,-1.7%,-8.0%,5.8µM*,?
CC(C)N(Cc1ccccc1)C(=O)c1ccc2nsnc2c1,?,17.9%,17.5%,20.6µM*,-0.1
SMILES,DT40 TDP1 CPT,HT1080NT lethal,HT1080 IDH1KD tx,DT40 TDP1 no CPT,IL1B secr inh
CCCN1CCN(S(=O)(=O)c2ccc3c(c2)CCC(=O)N3)CC1,9.6%,11.5%,7.1%,-0.2%,6.7
C/C(=N\NC(=O)c1cccc(O)c1)c1ccc(NC(=O)Cc2ccccc2)cc1,-21.2%,9.6%,-3.9%,-12.3%,23.5
OCCn1c(SC2CCCCC2)nc2ccccc21,-20.5%,-4.8%,-4.2%,?,-10.6
CN(C)CCN(Cc1ccco1)C(=O)c1oc2ccccc2c1NC(=O)COc1ccccc1,?,?,?,-1.0%,-50.4*
CCC(C)c1ccc(S(=O)(=O)N2CCN(C(=O)COc3ccc4c(C)cc(=O)oc4c3)CC2)cc1 (configuration not stated),?,1.1%,-6.5%,14.6µM*,-13.4
COc1ccc(-c2csc(NC(C)c3nc4cc(Cl)c(N5CCCCC5)cc4n3CCCO)n2)cc1 (configuration not stated),25.9µM*,?,?,?,?
CN(C(=O)c1cccc(NC(=O)Cc2cccc([N+](=O)[O-])c2)c1)C1CCC1,?,4.8%,1.9%,?,-28.6
CC(C)Sc1nnc(SCC(=O)NCCCN2CCCC2=O)s1,-2.1%,11.5%,18.1%,-6.5%,7.1
CCOC(=O)C1=C(CN2CCN(c3cc(C)ccc3C)CC2)NC(=O)NC1c1ccccc1 (configuration not stated),?,.,.,18.4µM*,.
CCCOc1ccc(N2C(=O)CC(N3CCC(O)(c4cccc(C(F)(F)F)c4)CC3)C2=O)cc1 (configuration not stated),-23.6%,-0.1%,-6.4%,-36.2%,-8.5
O=C(Nc1cccc(-c2ccc(F)cc2)c1)C1CCCN(Cc2cccnc2)C1 (configuration not stated),?,?,18.4µM*,?,?
O=C(N/N=C\c1cccc(OC(=O)c2ccco2)c1)c1ccc2c(c1)OCO2,?,-8.6%,-15.6%,?,-16.9
CCCCNC(=O)C1(C)CCCCN1CC(=O)c1ccc(OC)cc1 (configuration not stated),16.4µM*,16.6%,13.3%,25.9µM*,-10.0
O=C(NCc1ccccc1)NC1CCS(=O)(=O)C1 (configuration not stated),40.3%,-6.1%,-3.7%,-7.5%,15.4
O=C(Nc1ncc(Cc2ccccc2Cl)s1)c1ccc2c(c1)CC(c1ccccc1)OC2=O (configuration not stated),-21.8%,.,.,-27.5%,.
O=C(COC(=O)c1c[nH]c(=O)[nH]c1=O)Nc1ccccc1Br,11.8%,4.8%,-4.1%,1.7%,15.4
CC(NC(=O)CCSc1nc(-c2ccco2)cc(C(F)(F)F)n1)c1ccccc1 (configuration not stated),13µM*,-1.1%,-17.1%,?,-29.8
CC(NC(=O)c1cccc(S(=O)(=O)N(C)c2ccccc2)c1)c1cccnc1 (configuration not stated),18.4µM*,1.8%,-4.1%,18.4µM*,-6.1
O=C(NNC1=Nc2ccccc2SC1)c1cccc([N+](=O)[O-])c1,16.4µM*,-16.3%,?,23.1µM*,52.8
